This passage reports composite z-score results from PubChem BioAssay.

For the assay, the target named is Follistatin (Homo sapiens) (UniProt P19883). Briefly: FST protein binding to printed compounds – biochemical, small-molecule microarray, 635/667 nm fluorescence, primary screen (AID 1132). The following applies: 635 nm fluorescence, higher = more signal.
Chain of Follistatin (Homo sapiens) (P19883 whole entry, looked up): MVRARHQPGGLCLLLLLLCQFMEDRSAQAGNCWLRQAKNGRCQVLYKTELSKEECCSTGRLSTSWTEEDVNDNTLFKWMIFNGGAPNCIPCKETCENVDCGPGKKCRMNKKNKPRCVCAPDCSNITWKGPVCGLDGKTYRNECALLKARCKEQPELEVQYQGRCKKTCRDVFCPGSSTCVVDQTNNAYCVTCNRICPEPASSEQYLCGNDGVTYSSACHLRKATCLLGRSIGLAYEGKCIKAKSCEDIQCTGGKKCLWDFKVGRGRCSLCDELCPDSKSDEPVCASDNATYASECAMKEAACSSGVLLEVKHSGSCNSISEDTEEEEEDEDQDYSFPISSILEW
As to `CCCC=C(CCC)[C@@H](NS(=O)(=O)c1ccc(-c2ccccc2)cc1)c1ccc(C(=O)OC)cc1`, the composite z-score is -0.407.

For the compound `COc1ccc([Si](C)(C)[C@@H]2[C@@H](CC(=O)N(CCO)Cc3ccccc3)O[C@]3(C(=O)N(Cc4cccc(N5CCC5=O)c4)c4ccccc43)[C@H]2C)cc1`, the composite z-score was 1.3.

In the case of `CCC1=C2CN(Cc3ccccc3Br)[C@@H]([C@@H](O)Cc3ccccc3)C2C=CCC1` (stereo not given in full), the composite z-score is 0.651.

In turn, `CO[C@H]1COC(=O)[C@H](C)COC(=O)[C@H](Cc2ccccc2)NC(=O)CC=C[C@H]1C` yielded a composite z-score of 1.42.

In turn, `Cc1ccc(S[C@]2(C(=O)NC3CC3)CC(=O)N(Cc3cc(C(F)(F)F)cc(C(F)(F)F)c3)[C@@H]2c2ccc(CO)cc2)cc1` displayed a composite z-score of 1.2.

In the case of `CCCC[C@@H]1C[C@H]1[C@@H](NC(=O)c1cccs1)c1ccc(Cl)cc1`, the composite z-score is -1.44.

On to `COC(=O)C(CC#Cc1ccc2c(c1)[C@]1(C(=O)N2)[C@H](C(=O)N2CCCCCCC2)[C@H]2C(=O)O[C@H](c3ccccc3)[C@H](c3ccccc3)N2[C@@H]1c1ccc(O)cc1)C(=O)OC`, for which the composite z-score was -0.408.

In the case of `CC(C)N1CC=CC23O[C@@H]4/C=C\CCCOC(=O)C4[C@H]2C(=O)N(CCO)[C@@H]3C1=O` (stereo not given in full), the composite z-score is -0.544.

On to `O=C1O[C@H](c2ccccc2)[C@H](c2ccccc2)N2[C@H]1[C@@H](C(=O)NC[C@H](O)c1ccccc1)[C@]1(C(=O)Nc3ccc(C#CC4=CCCCC4)cc31)[C@H]2c1ccc(OCCO)cc1`, for which the composite z-score turned out to be 1.2.

`Cc1ccc(S[C@]2(C(=O)NC(C)C)CC(=O)N(C3Cc4ccccc4C3)[C@@H]2c2ccc(CO)cc2)cc1` displayed a composite z-score of 0.34.
